Records with an inconclusive call do not appear. Activity calls are given as the source filed them. The calls were made as follows: active = hit-call score of the fitted dose curve at least 0.9, where 1 is the maximum; inconclusive = response in the unintended direction; inactive = score below 0.9.
Tests used:
[1] = target: Cellular tumor antigen p53 (Homo sapiens) (UniProt P04637); assay: TOX21_p53_BLA_p2_ratio: Tox21 HCT-116 p53 Agonism Beta-lactamase Assay, Ratio, Phase 2 (AID 2283592)
How it was run: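 First, HCT116 reporter cells settle for 5 h at 37C. Next, DMSO compound solutions are pinned in (217-fold dilution) and left 16 h. Finally, CCF4-AM substrate is loaded 2 h at room temperature and the 460/530 nm ratio read.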

[2] = TOX21_p53_BLA_p3_viability: Viability Assessment in the Tox21 HCT-116 p53 Agonism Beta-lactamase Assay, Phase 3 (AID 2283593);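 also: cells exposed to compound for 16 h before reading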
How it was run: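 HCT116 cells, 4000/well, dosed 5 h after plating by pin transfer (217-fold dilution from DMSO stock) and incubated 16 h at 37C, 5% CO2. Viability read as ATP luminescence with CellTiter-Glo after 30 min at room temperature.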

[3] = target: Cellular tumor antigen p53 (Homo sapiens) (UniProt P04637); assay: TOX21_p53_BLA_p3_ratio: Tox21 HCT-116 p53 Agonism Beta-lactamase Assay, Ratio, Phase 3 (AID 2283596)
How it was run: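 Cells were seeded at 4000/well, rested 5 h at 37C, then dosed with DMSO compound solutions (217-fold dilution) for 16 h. CCF4-AM substrate was loaded for 2 h at room temperature, and the 460/530 nm emission ratio was fitted for gain of signal versus DMSO.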

[4] = TOX21_p53_BLA_p4_viability: Viability Assessment in the Tox21 HCT-116 p53 Agonism Beta-lactamase Assay, Phase 4 (AID 2283597);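 also: hits lower the luminescence signal meaning cytotoxicity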
How it was run: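 4000 HCT116 cells per well; 5 h attachment; compounds from DMSO, 217-fold dilution; 16 h at 37C. Then CCF4-AM, 2 h RT, followed by CellTiter-Glo, 30 min RT, luminescence. Decrease = cytotoxicity.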

[5] = target: Cellular tumor antigen p53 (Homo sapiens) (UniProt P04637); assay: TOX21_p53_BLA_p5_ratio: Tox21 HCT-116 p53 Agonism Beta-lactamase Assay, Ratio, Phase 5 (AID 2283599)
How it was run: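 HCT-116 p53-bla cells (4000/well) plated 5 h, dosed with compound (217-fold DMSO dilution) for 16 h at 37 C; CCF4-AM substrate 2 h at room temperature. Activity is the 460/530 nm emission ratio (405 nm excitation), fitted in gain-of-signal direction versus DMSO.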

[6] = TOX21_p53_BLA_p5_viability: Viability Assessment in the Tox21 HCT-116 p53 Agonism Beta-lactamase Assay, Phase 5 (AID 2283600)
How it was run: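 Decreased CellTiter-Glo luminescence denotes lost viability. Exposure: 16 h at 37C, 5% CO2, with compounds from DMSO stocks diluted 217-fold in wells of 4000 cells.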

[7] = target: Cellular tumor antigen p53 (Homo sapiens) (UniProt P04637); assay: TOX21_p53_BLA_p4_ratio: Tox21 HCT-116 p53 Agonism Beta-lactamase Assay, Ratio, Phase 4 (AID 2283601)
How it was run: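 HCT-116 p53 beta-lactamase reporter cells (4000/well) preincubated 5 h, then compound (217-fold dilution of DMSO stock) for 16 h at 37C. CCF4-AM substrate added 2 h at room temperature; 460/530 nm emission ratio fitted upward versus DMSO.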

[8] = target: Thyroid hormone receptor alpha (Rattus norvegicus) + Thyroid hormone receptor beta (Rattus norvegicus) (UniProt P18113+P63059); assay: TOX21_TR_LUC_GH3_Antagonist_Followup: Tox21 GH3 Thyroid Hormone Receptor Antagonism Luciferase Follow-Up Assay (AID 2283942)
How it was run: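 Luminescence read-out (ONE-Glo, 30 min at room temperature) in GH3 reporter cells challenged with 1.0 nM T3 final. Compounds ran at 92 uM to 5nM over 15 concentrations for 24 h; DMSO served as negative control and baseline.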

THRB (gene 7068) = THRB (gene 7068) (UniProt P10828); assay: TOX21_TRB_BLA_Antagonist_Followup_ratio: Tox21 Thyroid Hormone Receptor beta Antagonism Beta-lactamase (BLA) Follow-Up Assay, Ratio (AID 2283958)
THRB (gene 7068), sequence (P10828 whole entry, looked up): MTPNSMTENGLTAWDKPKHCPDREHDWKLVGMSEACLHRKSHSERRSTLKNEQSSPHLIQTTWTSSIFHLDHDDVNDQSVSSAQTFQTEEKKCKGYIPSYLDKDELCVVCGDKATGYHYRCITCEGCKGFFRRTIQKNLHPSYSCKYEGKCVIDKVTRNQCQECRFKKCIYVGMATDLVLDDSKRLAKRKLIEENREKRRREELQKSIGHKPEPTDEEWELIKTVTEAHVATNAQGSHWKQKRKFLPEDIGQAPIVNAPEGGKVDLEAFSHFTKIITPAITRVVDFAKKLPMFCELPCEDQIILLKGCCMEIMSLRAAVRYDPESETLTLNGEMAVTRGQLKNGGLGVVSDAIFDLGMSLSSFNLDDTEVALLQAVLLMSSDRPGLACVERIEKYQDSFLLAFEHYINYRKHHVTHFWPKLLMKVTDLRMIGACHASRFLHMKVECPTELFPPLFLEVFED
How it was run: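 Cells were plated and allowed to attach for 5 h, then dosed with compounds in DMSO at 11 concentrations for 18 h at 37C. Beta-lactamase reporter activity was measured via CCF4-AM FRET as the 460:530 nm ratio.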

Cellular tumor antigen p53 (Homo sapiens), sequence (P04637 whole entry, looked up): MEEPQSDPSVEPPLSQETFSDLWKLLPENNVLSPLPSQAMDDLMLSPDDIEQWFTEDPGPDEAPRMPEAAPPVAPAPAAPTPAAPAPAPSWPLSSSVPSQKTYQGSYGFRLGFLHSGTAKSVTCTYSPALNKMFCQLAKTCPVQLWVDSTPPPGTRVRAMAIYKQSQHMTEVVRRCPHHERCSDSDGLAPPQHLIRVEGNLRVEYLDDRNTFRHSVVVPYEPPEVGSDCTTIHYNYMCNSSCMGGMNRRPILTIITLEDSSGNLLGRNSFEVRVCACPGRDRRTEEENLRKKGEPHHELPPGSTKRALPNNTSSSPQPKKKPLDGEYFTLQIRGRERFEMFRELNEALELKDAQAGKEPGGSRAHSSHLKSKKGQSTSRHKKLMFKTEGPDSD

Row | SMILES | outcome [1] | outcome [2] | outcome [3] | outcome [4] | outcome [5] | outcome [6] | outcome [7] | outcome [8] | outcome (THRB (gene 7068)) | AC50 [1]
1 | C[C@]12CC[C@H]3[C@@H](CCC4=C(Cl)C(=O)CC[C@@]43C)[C@@H]1CC[C@@H]2O | inactive | inactive | inactive | inactive | inactive | inactive | inactive | inactive | inactive | 
2 | N#CC(C#N)=Cc1ccc(O)c(O)c1 | inactive | inactive | inactive | inactive | inactive | inactive | inactive |  |  | 
3 | CNc1ccc(C(=O)CC(O)CCC(C)C2OC(=O)CC(O)CC(=O)CC(O)CC(O)CC(O)CC(O)CC3(O)CC(O)C(C(=O)OC)C(CC(O[C@@H]4O[C@H](C)[C@@H](O)[C@H](N)[C@@H]4O)/C=C/C=C/C=C/C=C/C=C/C=C/C=C/C2C)O3)cc1 (stereo partly specified) (tested in a mixture with another compound) |  | inactive | inactive | inactive |  | inactive | inactive |  |  | 37.8 µM (active)
4 | S=C(SSC(=S)N1CCCCC1)N1CCCCC1 | inactive | inactive | inactive | inactive | inactive | inactive | inactive |  |  | 
5 | Nc1cc(Cl)ccc1Cl | inactive | inactive | inactive | inactive | inactive | inactive | inactive |  |  | 

Source: PubChem BioAssay (EPA / NIEHS)
